Inconclusive results are not listed. The source made the active and inactive calls. The call rests on the fitted dose curve; in most records, active means well fitted inhibition curve with a large enough effect; inconclusive means small, poorly fitted or top-dose-only effect; inactive means flat fitted curve, though single readings scatter.
Potency means the concentration at half of the fitted maximal effect.

A short description of the assay: P-glycoprotein substrates identified in KB-8-5-11 adenocarcinoma cell line, qHTS therapeutic library screen (AID 1346987). Further: nearly all actives have a fitted effect of over 65% in size. Conditions: KB-8-5-11 (P-gp overexpressing) viability, CellTiter-Glo, 72 h; series mostly up to 44.5 µM. The essentials: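 KB-8-5-11: colchicine-selected sub-line of KB-3-1 over-expressing P-gp; assay medium lacked colchicine. 72 h drug exposure at 37 degree C, CellTiter-Glo.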
Take `CC[C@H](C)[C@H](NC(=O)[C@H]1CCCCN1C)C(=O)N(COC(=O)CC(C)C)[C@H](C[C@@H](OC(C)=O)c1nc(C(=O)N[C@@H](Cc2ccc(O)cc2)C[C@H](C)C(=O)O)cs1)C(C)C`: the Potency was 1.9 nM (active).
For `CN[C@@H]1C[C@H]2O[C@@](C)([C@@H]1OC)n1c3ccccc3c3c4c(c5c6ccccc6n2c5c31)C(=O)NC4`, the Potency was 58 nM (active).
With `CC1=C[C@H]2O[C@@H]3C[C@H]4OC(=O)/C=C/C=C/C(=O)OCC/C(C)=C/C(=O)OC[C@@]2(CC1)[C@]4(C)[C@]31CO1` the figure was 17.8 nM (active).
For `CC(=O)OC[C@]12C[C@H](OC(=O)CC(C)C)C(C)=C[C@H]1O[C@@H]1[C@H](O)[C@@H](O)[C@@]2(C)[C@]12CO2`, the Potency is 112 nM (active).
As for `CC(=O)OC[C@]12C[C@H](OC(=O)CC(C)C)C(C)=C[C@H]1O[C@@H]1[C@H](O)C[C@@]2(C)[C@]12CO2`, the Potency was 709 nM (active).
As to `COC1CC(O[C@H]2CC[C@]3(C)C4CC[C@]5(C)[C@@H](C6=CC(=O)OC6)[C@@H](OC(C)=O)C[C@]5(O)C4CC[C@@H]3C2)OC(C)C1O[C@@H]1O[C@H](CO)[C@@H](O)[C@H](O)[C@H]1O` (some centres undefined), the Potency was 544 nM (active).
On to `Cc1c(Cl)c(OCC(=O)N2CCN(C)CC2)nc2sc(C(=O)NC3CC3)c(N)c12`, for which the Potency result was “inactive”.
On to `CO[C@H]1[C@H](O)[C@H](O[C@H]2CC[C@]3(C=O)C4CC[C@]5(C)[C@H](C6=CC(=O)OC6)CC[C@]5(O)C4CC[C@@H]3C2)O[C@@H](C)[C@@H]1O` (some centres undefined), for which the Potency was 25.2 nM (active).
As to `C[C@H]1O[C@@H](O[C@H]2CC[C@]3(C=O)C4CC[C@]5(C)[C@@H](C6=CC(=O)OC6)CC[C@]5(O)[C@@H]4CC[C@]3(O)C2)C[C@@H](O)[C@@H]1O` (some centres undefined), the Potency is 50.2 nM (active).
Take `COC1CC(O[C@H]2CC[C@]3(C=O)C4CC[C@]5(C)[C@@H](C6=CC(=O)OC6)CC[C@]5(O)[C@@H]4CC[C@@H]3C2)OC(C)C1O[C@@H]1O[C@H](CO)[C@@H](O[C@@H]2O[C@H](CO)[C@@H](O)[C@H](O)[C@H]2O)[C@H](O)[C@H]1O` (some centres undefined): the Potency is 123 nM (active).
As to `C[C@]12CC[C@H](O)C[C@H]1CC[C@@H]1[C@@H]2[C@H](O)C[C@]2(C)[C@@H](c3ccc(=O)oc3)CC[C@]12O`, the Potency is 51.7 nM (active).
`C[C@H]1O[C@@H](O[C@H]2CC[C@]3(CO)C4CC[C@]5(C)[C@@H](C6=CC(=O)OC6)CC[C@]5(O)[C@@H]4CC[C@H]3C2)[C@H](O)[C@H](O)[C@@H]1O[C@@H]1O[C@H](CO)[C@@H](O)[C@H](O)[C@H]1O` (some centres undefined): the Potency was 862 nM (active).
For `CC1=C[C@H]2O[C@@H]3[C@H](O)[C@@H](O)[C@](C)([C@@]2(CO)C[C@@H]1O)[C@]31CO1`, the Potency was 2060 nM (active).
For `C[C@H]1O[C@@H](n2cnc3c(N)ncnc32)C[C@@H]1O`, the Potency entry was “inactive”.
With `CC[C@H]1C2CC3[C@@H]4N(C)c5ccccc5[C@]45C[C@@H]([C@H]2[C@H]5O)N3[C@@H]1O` the entry was “inactive”.
Regarding `CO[C@@H]1C[C@H](O[C@H]2CC[C@@]3(C)C(CCC4C3CC[C@]3(C)[C@@H](C5=CC(=O)OC5)[C@@H](OC(C)=O)CC43O)C2)O[C@H](C)[C@@H]1O[C@H]1O[C@H](CO[C@@H]2O[C@H](CO)[C@@H](O)[C@H](O)[C@H]2O)[C@@H](O)[C@H](O)[C@H]1O` (some centres undefined), the Potency was 873 nM (active).
Take `CC[C@@]1(O)C(=O)OCc2c1cc1n(c2=O)Cc2cc3c(OC)cccc3nc2-1`: the Potency is 805 nM (active).
On to `CC1=CC2OC3[C@H](O)C[C@@](C)([C@]34CO4)[C@@]2(CO)[C@H](O)C1=O` (some centres undefined), for which the Potency was 1460 nM (active).
In the case of `CC(=O)O[C@H]1CC[C@@]2(CI)C(=CC[C@@H]3[C@@H]2CC[C@]2(C)C(=O)CC[C@@H]32)C1`, the Potency entry is “inactive”.
`C=C1[C@@H](C)[C@H]2[C@H](Cc3ccccc3)NC(=O)[C@]23OC(=O)/C=C/C(=O)CCC[C@@H](C)C/C=C/[C@H]3[C@@H]1O`: the Potency is 5800 nM (active).
In the case of `CN(C)c1cc2c(cc1Sc1nc3c(N)nccc3n1CCNCC(C)(C)C)OCO2`, the Potency is 517 nM (active).
Regarding `C[C@H]1C/C=C/[C@H]2[C@@H]3O[C@]3(C)[C@@H](C)[C@H]3[C@H](Cc4ccccc4)NC(=O)[C@]32OC(=O)O/C=C/[C@@](C)(O)C1=O`, the Potency is 2240 nM (active).
As for `CC(C)(C)[C@]1(O)C[C@@H]2OC(=O)C[C@@]23C(=O)O[C@@H]2OC(=O)[C@@H](O)[C@]213`, the Potency result is “inactive”.
In the case of `N#CC(O[C@@H]1O[C@H](CO)[C@@H](O)[C@H](O)[C@H]1O)c1ccccc1` (some centres undefined), the Potency entry was “inactive”.
Take `CC(=O)O[C@H]1CN2CCC1CC2`: the Potency result was “inactive”.
`CC(=O)OC[C@]12C[C@H](O)C(C)=C[C@H]1O[C@@H]1[C@H](O)[C@@H](OC(C)=O)[C@@]2(C)[C@]12CO2`: the Potency is 14.3 nM (active).
The result for `CC1=CC(=O)[C@@H](O)[C@]2(C)C3[C@@H](O)[C@@H]4OC(=O)[C@@H]([C@H]4C)[C@]3(C)C(=O)C[C@@H]12` (some centres undefined) reads 3210 nM (active); that for `CC[C@@H]1C[C@H]2CC[C@H](O2)[C@H](C)C(=O)O[C@@H](C)C[C@@H]2CC[C@@H](O2)[C@@H](C)C(=O)O[C@H](CC)C[C@H]2CC[C@H](O2)[C@H](C)C(=O)O[C@@H](C)C[C@@H]2CC[C@@H](O2)[C@@H](C)C(=O)O1`, 1930 nM (active).
With `N#Cc1cn([C@@H]2O[C@H](CO)[C@H](O)[C@@H]2O)c2ncnc(N)c12` the figure was 20.6 nM (active).
